# Assay outcomes from PubChem.
# HCMV antiviral = qHTS Assay for inhibitors of the human cytomegalovirus (HCMV); HFF cells, HCMV-luciferase reporter, 72 h; hits give low values; activity change, negative = inhibition, % at 57.5 µM; 410,000 compounds, 4.5% hits; in the data active = activity change below about -60%; inconclusive = no clear call, values can overlap the other calls; inactive = above about -39%
#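 Two-dose cell screen: HFF monolayers treated with compounds and infected with luciferase-expressing HCMV at 1 PFU/cell, 72 h at 37C, then lysed for luciferase measurement.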
# Marburg entry inh = qHTS for inhibitors of binding or entry into cells for Marburg Virus. Marburg virus pseudotyped entry inhibition, cell reporter. Potency, µM (top dose mostly 37.8 µM), for inactives: top-dose activity change, negative = inhibition, actives largely listed as inhibitors. 300,000 compounds, 1.8% hits. AID 540276, 2011; calls by dose curve; tested in HEK293 cells; note: potency is the fitted concentration of half-maximal effect
# LASV entry inh = qHTS for Inhibitors of binding or entry into cells for Lassa Virus; Lassa virus pseudotype entry inhibition, cell reporter; Potency, µM (series often up to 37.9 µM), for inactives: at the highest dose activity change, negative = inhibition, actives largely listed as inhibitors; 300,000 compounds, 1.2% hits; calls by dose curve; tested in HEK293 cells; note: potency is the fitted concentration of half-maximal effect; nearly all actives have a fitted effect of over 50% in size
# FMDV antiviral = High Throughput Screening for Foot and Mouth Disease Virus Antivirals. FMDV antiviral cell-based qHTS. Potency, µM (top dose mostly 57.9 µM), without a hit: at the highest dose activity change, negative = inhibition, actives largely listed as inhibitors. 410,000 compounds, 1.2% hits; calls by dose curve; tested in HEK293T cells; note: read-out not given here; potency is the fitted concentration of half-maximal effect; nearly all actives have a fitted effect of over 45% in size
# * marks the source's active call; other numbers are inactive results; u = inconclusive; x = no result shown; ! = not active in a repeat; [ ] = remark or other dose. Most compounds without a hit are left out; they make up all but 6.2% or so of the library. % is set by controls: 0 for no effect and ±100 for the full control effect.
SMILES,HCMV antiviral,Marburg entry inh,LASV entry inh,FMDV antiviral
Cc1sc2ncnc(N(C)Cc3ccco3)c2c1C,-71*,-6%,-13%,22µM*
O=C(Nc1ccn(Cc2cccc3ccccc23)n1)c1cccnc1,-75*,u,u,u
Cc1ccccc1N=CC1=C(O)c2ccccc2C1=O,23,8.9µM*,10µM*,8.9µM*
COc1ccc(CSc2ccc(-c3nc4ccccn4c3NCc3ccccc3)cc2OC)cc1,-65*,x,x,u
Cc1ccc(Cl)cc1N1CCN(C(=O)CN(c2ccccc2)S(=O)(=O)N(C)C)CC1,-32,0%[46.1 µM],-26%,20µM*
O=C(O)CSc1ncnc2sc3c(c12)CCCC3,-31,9%[46.1 µM],12%,-9%
Cc1ccccc1Nc1ncnc2c1c(-c1ccccc1)cn2-c1ccc(F)cc1,-26,x,-9%[46.1 µM],-27%
CC1CCN(CC(CS(=O)(=O)c2ccc([N+](=O)[O-])cc2)N2CCC(C)CC2)CC1 (stereo unspecified),-62*,x,x,28µM*
COc1cc(/C=C2\SC(=O)NC2=O)ccc1Oc1ccc([N+](=O)[O-])cc1[N+](=O)[O-],-75*,1%[46.1 µM],-25%,-3%
COc1ccc(C2=CC(c3ccccc3F)n3ncc(C(=O)Nc4ccc(C)cc4)c3N2)cc1 (stereo unspecified),-11,x,-9%[46.1 µM],-18%
COc1ccc(-c2cn(-c3ccc(C)c(Cl)c3)c(=S)[nH]2)cc1OC,-66*,u,-15%[46.1 µM],u
Cc1ccc(C)c(OCCn2c(CCNC(=O)C3CCCCC3)nc3ccccc32)c1,x,u,-25%[46.1 µM],x
Nc1c(Cl)ncnc1N/N=C/c1cccnc1,-13,22%[14.2 µM],-7%,-8%
Cc1ccc(-n2nnnc2-c2cnn(-c3cccc(F)c3)c2C(F)(F)F)cc1,-75*,u,u,u
O=C(COC(=O)c1cc(S(=O)(=O)N2CCOCC2)ccc1Cl)Nc1ccc(Cl)cn1,-11,x,x,-15%
O=C(NNc1nc2c(F)cc(F)cc2s1)c1ccccc1,-70*,u,5%[46.1 µM],13%
CSCCC(c1nnnn1-c1ccc2c(c1)OCCO2)N1CCC(n2c(=O)[nH]c3ccccc32)CC1 (stereo unspecified),-72*,x,x,-28%
COc1cccc(CCNC(=O)c2cc(COc3ccc(C)c(C)c3)on2)c1OC,61,x,x,21%
Cc1ccc(CNC(=O)CSc2nnc(C)c3c(C)n(-c4ccccc4)nc23)cc1,-29,x,-9%[46.1 µM],u
CCOC(=O)c1ccc(NC(=O)CSc2nc3cccnc3n2C)cc1,-15,u,-28%,16µM*
Cc1ccc(/C=C/c2onc(C)c2S(=O)(=O)N2CCC(C(=O)N3CCC(N(C)C(C)C)CC3)CC2)cc1,-101*,x,-29%[46.1 µM],-7%
COc1ccc(C(=O)NCC(c2ccc(N(C)C)cc2)N2CCCC2)cc1 (stereo unspecified),-26,x,-4%[46.1 µM],-25%
NC(=S)NN=C1c2ccccc2-c2c(F)c(F)c(F)c(F)c21,-27,u,u,u
c1csc(-c2nnc(NC3CCCCC3)c3ccccc23)c1,39,u,-17%,40µM*
COC(=O)C1=C[C@H]([C@@H](C)[C@H](OC)c2ccccc2Br)[C@H]2[C@H]1c1ccccc1N2C,x,-16%[14.2 µM],u,x
SMILES,HCMV antiviral,Marburg entry inh,LASV entry inh,FMDV antiviral
COC(=O)C1=C(c2ccc(OC(F)(F)F)cc2)C[C@@H]2CC[C@H]1N2C(=O)N1CCC(C)CC1,-64*,x,x,u
O=C(CSCc1ccc([N+](=O)[O-])cc1)N/N=C/c1ccncc1,-63*,25%[46.1 µM],6%,-19%
C/C(=C1/SC(N2CCCC2)=NC1=O)c1ccc(Br)cc1,-5,4.5µM*,4.5µM*,-29%
CCOC(=O)C1=CCN(S(=O)(=O)c2ccc(Cl)cc2)C1c1cccc(C)c1 (stereo unspecified),-87*,x,x,-27%
COc1ccc2cc(CNc3ccc(C)cc3)c(=O)n(CC(=O)Nc3ccc(C)cc3Cl)c2c1,17,x,2%[46.1 µM],-11%
CCOC(=O)C1=C(C)N=C2c3ccccc3C(=O)C2C1c1ccc(Cl)cc1 (stereo unspecified),-80*,u,u,u
COc1ccccc1CNC(=O)COC(=O)C1=COCCO1,-22,21%,-4%,-6%
Cc1ccc(-c2nc(CSCC(=O)NCCN3CCN(Cc4ccccc4)CC3)c(C)o2)cc1,-65*,u,u,u
CCOC(=O)C1=C(C)Nc2ccccc2N/C1=N\S(=O)(=O)c1ccc(Cl)cc1,-35,x,x,u
CCOC(=O)c1cnc(-n2nc(C)cc2C)nc1NC1CCCCC1,-87*,6.3µM*,u,10µM*
COC(=O)c1c(C(=O)OC)n(CCCN)c2ccc(C)cc12,-10,8.2µM*,u,4%
COC(=O)[C@](NC(=O)c1ccccc1)(Nc1nc(C)cs1)C(F)(F)F,x,4%,x,x
Cc1c(C(=O)Nc2cccc([N+](=O)[O-])c2)csc1-c1ccccc1,-75*,u,u,-1%
Cc1nc(CN(C)C(=O)c2cc(COc3ccc4ncccc4c3)on2)cs1,-65*,u,u,u
COc1cc(NC(=O)COc2cccc3c2OC(C)(C)C3)cc(OC)c1OC,-39,x,x,22µM*
Cc1noc(C)c1C(=O)OCC(=O)Nc1cccc(S(=O)(=O)N(C)C)c1,-30,19%,2%,14%
O=C(CSC1=NCCS1)Nc1nc2c(s1)CCCC2,-73*,24%,24%,20%
O=C(Oc1ccccc1)N1CCC2(CCCN(c3ncccn3)C2)CC1,x,x,x,-26%
Cc1ccccc1NC(=O)c1c(C)oc2ccc(O)c(CN3CCOCC3)c12,-20,u,u,-20%
CN(C)Cc1ccccc1-c1cncnc1NCc1cccnc1,x,x,x,2%
CC(=O)N1/C(=C/c2ccc(N(C)C)cc2)C(=O)c2ccccc21,7,13µM*,u,20µM*
N/C(=N\OC(=O)c1ccc2ccccc2c1)c1ccccn1,-83*,u,u,-45%
CCc1cccc(CC)c1NC(=O)CCS(=O)(=O)c1ccc2c(c1)CCN2C(C)=O,-17,-11%[46.1 µM],7%[46.1 µM],-16%
COc1ccc(Cl)cc1NC(=O)C1CCCN(c2ncnc3onc(C)c23)C1 (stereo unspecified),-77*,x,-16%[46.1 µM],u
C=Cc1c(C)c2cc3[nH]c(cc4nc(cc5nc(cc1[nH]2)C(C)=C5CCC(=O)O)C(CCC(=O)O)=C4C)c(C)c3C=C,-33,7.9µM*!,u,u
SMILES,HCMV antiviral,Marburg entry inh,LASV entry inh,FMDV antiviral
CCc1ccc(NC(=O)CSc2nc3ccccc3c(=O)n2CCC(=O)NC2CCCCC2)cc1,-12,x,3%[46.1 µM],-18%
c1cncc(-c2nc(NCC3COc4ccccc4O3)c3ccccc3n2)c1 (stereo unspecified),-17,u,-30%,22µM*
Cc1cc(/C=N/NC(=O)CC#N)c(C)n1-c1ccc([N+](=O)[O-])cc1,-91*,-13%,-3%,-14%
COc1ccc(NC(=O)COc2ccccc2C(=O)NCC(c2ccccc2)N(C)C)cc1Cl (stereo unspecified),5,u,11µM*,-19%
C[C@H]1O[C@@H](OC2CC[C@]3(C=O)[C@H]4CC[C@]5(C)[C@@H](C6=CC(=O)OC6)CC[C@]5(O)[C@@H]4CC[C@]3(O)C2)CC2OC(C)(C)OC21 (stereo partly specified),-97*,x,x,u
O=C(Nc1cc(S(=O)(=O)N2CCOCC2)ccc1N1CCCCC1)c1cc(-c2ccccn2)nc2ccccc12,-13,-16%[46.1 µM],-7%,u
